From PubChem BioAssay AID1159580 (chemical genetic matrix, 2015)
About 2,000 (36%) of roughly 5,500 compounds were called active. Roughly 18% stayed inconclusive and do not appear here. Cut-off read from the data, not from the text of the source: active = normalized growth mostly below about 0.91 (no sharp cut-off); inconclusive = no clear call, values can overlap the other calls; inactive = mostly above about 0.92. The list shows a part of the results.

Test: chemical genetic growth profiling, strain panel (AID 1159580);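 note: tested at 20 µM; growth read once vehicle control cultures reached saturation at 30 °C; 1 = growth at the plate median or of vehicle wells; lower values mean less growth of the strain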
Settings: growth OD

Measured: normalized growth

CC(Cc1cccc(C(F)(F)F)c1)NCCOC(=O)c1ccccc1 (configuration not stated)
active: S. cerevisiae deletion strains, locus YLR262C, strain YPT6 (second series), hits give low values 0.785 | S. cerevisiae deletion strains, locus YLR342W, strain FKS1 (second series), hits give low values 0.745 | S. cerevisiae deletion strains, locus YLR342W, strain FKS1, hits give low values 0.88 | S. cerevisiae deletion strains, locus YOR270C, strain vph1, hits give low values 0.72 | S. cerevisiae deletion strains, locus YPL051W, strain arl3, hits give low values 0.904
inactive: S. cerevisiae deletion strains, locus YJR075W, strain HOC1, hits give low values 0.886 | S. cerevisiae deletion strains, locus YKL009W, strain mrt4, hits give low values 0.974 | S. cerevisiae deletion strains, locus YKL068W, hits give low values 1.01 | S. cerevisiae deletion strains, locus YKL085W, strain MDH1 (second series), hits give low values 0.998 | S. cerevisiae deletion strains, locus YKL085W, strain MDH1, hits give low values 0.998 | S. cerevisiae deletion strains, locus YKL160W, strain elf1, hits give low values 0.946 | S. cerevisiae deletion strains, locus YKL190W, strain CNB1, hits give low values 0.982 | S. cerevisiae deletion strains, locus YKR001C, strain vps1, hits give low values 1.03 | S. cerevisiae deletion strains, locus YKR026C, strain gcn3, hits give low values 0.987 | S. cerevisiae deletion strains, locus YKR091W, strain srl3, hits give low values 1 | S. cerevisiae deletion strains, locus YLL001W, strain dnm1, hits give low values 0.935 | S. cerevisiae deletion strains, locus YLL026W, hits give low values 0.933 | S. cerevisiae deletion strains, locus YLL041C, strain sdh2, hits give low values 0.993 | S. cerevisiae deletion strains, locus YLR027C, strain aat2, hits give low values 0.93 | S. cerevisiae deletion strains, locus YLR039C, strain RIC1, hits give low values 1.02 | S. cerevisiae deletion strains, locus YLR058C, strain SHM2, hits give low values 0.967 | S. cerevisiae deletion strains, locus YLR102C, strain apc9, hits give low values 1.02 | S. cerevisiae deletion strains, locus YLR113W, strain HOG1, hits give low values 1 | S. cerevisiae deletion strains, locus YLR221C, strain rsa3, hits give low values 0.956 | S. cerevisiae deletion strains, locus YLR258W, strain gsy2, hits give low values 0.974 | S. cerevisiae deletion strains, locus YLR262C, strain YPT6, hits give low values 1.01 | S. cerevisiae deletion strains, locus YLR268W, strain sec22, hits give low values 0.992 | S. cerevisiae deletion strains, locus YLR320W, strain mms22, hits give low values 0.913 | S. cerevisiae deletion strains, locus YLR330W, strain CHS5, hits give low values 0.991 | S. cerevisiae deletion strains, locus YLR357W, strain rsc2, hits give low values 0.987 | S. cerevisiae deletion strains, locus YLR370C, strain arc18, hits give low values 0.931 | S. cerevisiae deletion strains, locus YLR371W, strain rom2, hits give low values 1.02 | S. cerevisiae deletion strains, locus YLR384C, strain iki3, hits give low values 0.988 | S. cerevisiae deletion strains, locus YLR418C, strain cdc73, hits give low values 0.978 | S. cerevisiae deletion strains, locus YML016C, strain PPZ1, hits give low values 0.989 | S. cerevisiae deletion strains, locus YML032C, strain rad52, hits give low values 0.941 | S. cerevisiae deletion strains, locus YML120C, strain ndi1, hits give low values 0.953 | S. cerevisiae deletion strains, locus YML124C, strain tub3, hits give low values 1.02 | S. cerevisiae deletion strains, locus YMR058W, strain fet3, hits give low values 0.905 | S. cerevisiae deletion strains, locus YMR078C, strain ctf18, hits give low values 1.02 | S. cerevisiae deletion strains, locus YMR125W, strain sto1, hits give low values 0.97 | S. cerevisiae deletion strains, locus YMR129W, hits give low values 0.985 | S. cerevisiae deletion strains, locus YMR205C, strain PFK2, hits give low values 0.961 | S. cerevisiae deletion strains, locus YMR223W, strain ubp8, hits give low values 0.947 | S. cerevisiae deletion strains, locus YMR231W, strain pep5, hits give low values 1 | S. cerevisiae deletion strains, locus YMR263W, strain SAP30, hits give low values 0.962 | S. cerevisiae deletion strains, locus YMR307W, strain GAS1, hits give low values 0.955 | S. cerevisiae deletion strains, locus YNL067W, strain RPL9B, hits give low values 0.923 | S. cerevisiae deletion strains, locus YNL071W, strain lat1, hits give low values 0.996 | S. cerevisiae deletion strains, locus YNL128W, strain TEP1, hits give low values 0.951 | S. cerevisiae deletion strains, locus YNL153C, strain GIM3, hits give low values 0.938 | S. cerevisiae deletion strains, locus YNL183C, strain NPR1, hits give low values 0.895 | S. cerevisiae deletion strains, locus YNL209W, strain ssb2, hits give low values 0.963 | S. cerevisiae deletion strains, locus YNL233W, strain BNI4, hits give low values 0.877 | S. cerevisiae deletion strains, locus YNL248C, strain rpa49, hits give low values 0.906 | S. cerevisiae deletion strains, locus YNL250W, strain rad50, hits give low values 1.03 | S. cerevisiae deletion strains, locus YNL271C, strain bni1, hits give low values 1.01 | S. cerevisiae deletion strains, locus YNL298W, strain CLA4, hits give low values 1.01 | S. cerevisiae deletion strains, locus YNL307C, strain MCK1, hits give low values 0.974 | S. cerevisiae deletion strains, locus YNL322C, strain KRE1 (second series), hits give low values 1.01 | S. cerevisiae deletion strains, locus YNL322C, strain KRE1, hits give low values 1.01 | S. cerevisiae deletion strains, locus YNR049C, strain mso1, hits give low values 0.998 | S. cerevisiae deletion strains, locus YNR052C, strain pop2, hits give low values 0.921 | S. cerevisiae deletion strains, locus YOL006C, strain TOP1, hits give low values 0.605 | S. cerevisiae deletion strains, locus YOL012C, strain htz1 0.888 | S. cerevisiae deletion strains, locus YOL147C, strain pex11, hits give low values 1.01 | S. cerevisiae deletion strains, locus YOR001W, strain rrp6, hits give low values 0.92 | S. cerevisiae deletion strains, locus YOR061W, strain CKA2, hits give low values 0.994 | S. cerevisiae deletion strains, locus YOR069W, strain VPS5, hits give low values 0.995 | S. cerevisiae deletion strains, locus YOR070C, strain gyp1, hits give low values 0.985 | S. cerevisiae deletion strains, locus YOR080W, strain dia2, hits give low values 0.971 | S. cerevisiae deletion strains, locus YOR083W, strain WHI5, hits give low values 0.913 | S. cerevisiae deletion strains, locus YOR106W, strain vam3, hits give low values 0.906 | S. cerevisiae deletion strains, locus YOR136W, strain idh2, hits give low values 1.01 | S. cerevisiae deletion strains, locus YOR144C, strain elg1, hits give low values 1.02 | S. cerevisiae deletion strains, locus YOR184W, strain ser1, hits give low values 1.01 | S. cerevisiae deletion strains, locus YOR231W, strain MKK1, hits give low values 0.979 | S. cerevisiae deletion strains, locus YOR265W, strain rbl2, hits give low values 0.975 | S. cerevisiae deletion strains, locus YOR290C, strain snf2, hits give low values 0.975 | S. cerevisiae deletion strains, locus YOR316C, strain cot1, hits give low values 1.03 | S. cerevisiae deletion strains, locus YPL055C, strain LGE1, hits give low values 0.954 | S. cerevisiae deletion strains, locus YPL078C, strain atp4, hits give low values 0.944 | S. cerevisiae deletion strains, locus YPL106C, strain sse1, hits give low values 0.975 | S. cerevisiae deletion strains, locus YPL240C, strain hsp82, hits give low values 0.98 | S. cerevisiae deletion strains, locus YPL241C, strain CIN2, hits give low values 0.995 | S. cerevisiae deletion strains, locus YPL256C, strain CLN2, hits give low values 0.969 | S. cerevisiae deletion strains, locus YPR119W, strain clb2, hits give low values 1.02 | S. cerevisiae deletion strains, locus YPR141C, strain kar3, hits give low values 1.02 | S. cerevisiae deletion strains, locus YPR163C, strain tif3, hits give low values 0.928 | S. cerevisiae deletion strains, locus YPR167C, strain met16, hits give low values 1 | S. cerevisiae deletion strains, strain wtn01, hits give low values 0.978 | S. cerevisiae strains, strain wild type, hits give low values 0.955
